The record followed here is PubChem BioAssay (EPA / NIEHS).

What all share (details): mRNA level, 48 h; actives raise or lower the signal
Read-out in test [1]: Glutathione S-transferase M3 (GSTM3), GSTM3 (gene 2947)
In words: LTEA_HepaRG_GSTM3: Life Technologies and Expression Analysis (LTEA) Assay for Glutathione S-transferase M3 (GSTM3) using HepaRG (AID 2283501). An outline of the steps: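 GSTM3 transcript levels came from Fluidigm TaqMan qRT-PCR normalized to three housekeeping genes, fitted in both directions against DMSO. HepaRG cultures received chemicals for 48 h in serum-free induction medium (0.5% DMSO), 8 half-log concentrations up to 100 uM, duplicate.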

Read-out in test [2]: Heat shock 70 kDa protein 1 (HSPA1A), gene 3303
Briefly: LTEA_HepaRG_HSPA1A: Life Technologies and Expression Analysis (LTEA) Assay for Heat shock 70 kDa protein 1 (HSPA1A) using HepaRG (AID 2283502). The method in brief: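 Cells were plated and cultured for 48 h, then switched to serum-free induction medium. Chemicals were added at eight half-log concentrations up to 100 uM for 48 h. RNA was then isolated and HSPA1A measured by qRT-PCR with bidirectional curve fitting against DMSO.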

Read-out in test [3]: Hypoxia-inducible factor 1-alpha (Homo sapiens) (UniProt Q16665)
Briefly: LTEA_HepaRG_HIF1A: Life Technologies and Expression Analysis (LTEA) Assay for Hypoxia-inducible factor 1 (HIF1A) Trancription factor using HepaRG (AID 2283503). An outline of the steps: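 HIF1A transcript level read by qRT-PCR (ACTB, GAPDH, POLR2A normalization) after 48 h chemical exposure of HepaRG cultures. Eight half-log concentrations, top 100 uM, 0.5% DMSO vehicle, duplicates; bidirectional curve fit against DMSO baseline.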

Read-out in test [4]: 3-Hydroxy-3-Methylglutaryl-CoA Synthase 2 (HMGCS2), HMGCS2 (gene 3158)
Briefly: LTEA_HepaRG_HMGCS2: Life Technologies and Expression Analysis (LTEA) Assay for 3-Hydroxy-3-Methylglutaryl-CoA Synthase 2 (HMGCS2) using HepaRG (AID 2283504). The method in brief: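 Readout is HMGCS2 transcript by qRT-PCR, housekeeping-normalised (ACTB/GAPDH/POLR2A) and fitted bidirectionally against 0.5% DMSO. Differentiated HepaRG cells received chemicals 48 h, duplicate wells, eight half-log concentrations topping at 100 uM.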

Read-out in a further test: HGF (gene 3082)
In words: LTEA_HepaRG_HGF: Life Technologies and Expression Analysis (LTEA) Assay for Hepatocyte Growth Facto (HGF) using HepaRG (AID 2283505). An outline of the steps:
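HGF transcript was quantified by TaqMan qRT-PCR against three housekeeping genes after 48 h treatment of HepaRG cells. Exposure ran in duplicate over eight half-log steps topping at 100 uM in 0.5% DMSO vehicle.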

Read-out in test [5]: Insulin Like Growth Factor 1 (IGF1), IGF1 (gene 3479)
In words: LTEA_HepaRG_IGF1: Life Technologies and Expression Analysis (LTEA) Assay for Insulin Like Growth Factor 1 (IGF1) using HepaRG (AID 2283506). An outline of the steps:
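Cells are thawed, plated and cultured 48 h, then exposed in duplicate to chemical (highest 100 uM, half-log steps, 0.5% DMSO) for another 48 h. Total RNA is analysed by Fluidigm qRT-PCR for IGF1 expression relative to vehicle.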

Read-out in test [6]: Intercellular Adhesion Molecule 1 (ICAM1), ICAM1 (gene 3383)
Briefly: LTEA_HepaRG_ICAM1: Life Technologies and Expression Analysis (LTEA) Assay for Intercellular Adhesion Molecule 1 (ICAM1) using HepaRG (AID 2283507). An outline of the steps:
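ICAM1 transcript levels measured by qRT-PCR, normalized to three housekeeping genes (ACTB, GAPDH, POLR2A), after 48 h chemical exposure of HepaRG cells. Duplicate eight-point half-log series from 100 uM in 0.5% DMSO; gain or loss fitted against vehicle.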

Read-out in test [7]: Insulin-like growth factor-binding protein 1 (IGFBP1), IGFBP1 (gene 3484)
In words: LTEA_HepaRG_IGFBP1: Life Technologies and Expression Analysis (LTEA) Assay for Insulin-like growth factor-binding protein 1 (IGFBP1) using HepaRG (AID 2283508). An outline of the steps:
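Read-out is qRT-PCR transcript level normalized to three housekeeping genes, fitted in both directions against 0.5% DMSO. Differentiated HepaRG cells received eight half-log concentrations (top 100 uM) in duplicate for 48 h in serum-free induction medium.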

Read-out in test [8]: Interleukin 6 (IL6), IL6 (gene 3569)
In words: LTEA_HepaRG_IL6: Life Technologies and Expression Analysis (LTEA) Assay for Interleukin 6 (IL6) using HepaRG (AID 2283509). An outline of the steps:
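Transcript levels, normalized to three housekeeping genes, were quantified by qRT-PCR after 48 h chemical treatment of HepaRG cells. Eight-point half-log series from 100 uM in 0.5% DMSO, duplicates. Fitted both directions against DMSO baseline.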

Read-out in test [9]: Interleukin 6 Receptor (IL6R), IL6R (gene 3570)
In words: LTEA_HepaRG_IL6R: Life Technologies and Expression Analysis (LTEA) Assay for Interleukin 6 Receptor (IL6R) using HepaRG (AID 2283510). An outline of the steps: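 Cells were thawed, plated and cultured 48 h, then medium was changed to serum-free induction medium. Chemicals were added in duplicate (100 uM top, half-log steps, 0.5% DMSO) for 48 h. Lysates were analyzed by qRT-PCR for IL6R expression.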

Read-out in test [10]: Potassium channel subfamily K member 1 (KCNK1), KCNK1 (gene 3775)
In words: LTEA_HepaRG_KCNK1: Life Technologies and Expression Analysis (LTEA) Assay for Potassium channel subfamily K member 1 (KCNK1) using HepaRG (AID 2283511). The method in brief: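 KCNK1 transcript measured by TaqMan qRT-PCR against three housekeeping genes, after HepaRG cells were treated 48 h with eight half-log concentrations (top 100 uM, 0.5% DMSO). Curves fitted bidirectionally relative to vehicle.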

Read-out in test [11]: Keratin 19 (KRT19), KRT19 (gene 3880)
Briefly: LTEA_HepaRG_KRT19: Life Technologies and Expression Analysis (LTEA) Assay for Keratin 19 (KRT19) using HepaRG (AID 2283512). An outline of the steps: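 KRT19 transcript measured by TaqMan qRT-PCR, referenced to three housekeeping genes, after HepaRG cells received test chemicals for 48 h. Eight half-log concentrations, top 100 uM, 0.5% DMSO vehicle; increases and decreases both fitted.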

Read-out in test [12]: JUN Transcription Factor, JUN (gene 3725)
In words: LTEA_HepaRG_JUN: Life Technologies and Expression Analysis (LTEA) Assay for JUN Transcription Factor using HepaRG (AID 2283513). An outline of the steps: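 Read-out is JUN transcript level by TaqMan qRT-PCR, normalized to ACTB, GAPDH and POLR2A, after 48 h chemical treatment of HepaRG cells. Concentration-response spanned eight half-log points up to 100 uM in 0.5% DMSO.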

Read-out in test [13]: Lipase C (LIPC), LIPC (gene 3990)
Briefly: LTEA_HepaRG_LIPC: Life Technologies and Expression Analysis (LTEA) Assay for Lipase C (LIPC) using HepaRG (AID 2283514). The method in brief:
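LIPC expression was quantified by qRT-PCR against three housekeeping genes (ACTB, GAPDH, POLR2A). Differentiated human HepaRG cells received eight half-log doses (top 100 uM, 0.5% DMSO) in duplicate for 48 h; fitting bidirectional relative to DMSO.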

Read-out in test [14]: Lipoprotein lipase (LPL), LPL (gene 4023)
Briefly: LTEA_HepaRG_LPL: Life Technologies and Expression Analysis (LTEA) Assay for Lipoprotein lipase (LPL) using HepaRG (AID 2283515). The method in brief:
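LPL transcript levels quantified by TaqMan qRT-PCR against three housekeeping genes after 48 h chemical treatment of HepaRG cells. Eight-point half-log series from 100 uM in 0.5% DMSO, tested in duplicate; bidirectional fitting versus vehicle.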

Read-out in test [15]: MicroRNA 122 (MIR122), gene 406906
Briefly: LTEA_HepaRG_MIR122: Life Technologies and Expression Analysis (LTEA) Assay for MicroRNA 122 (MIR122) using HepaRG (AID 2283516). Further: the transcript read is the microRNA miR-122. An outline of the steps:
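Human liver HepaRG cultures receive test chemicals for 48 h at eight half-log concentrations from 100 uM. Expression is quantified by qRT-PCR with ACTB/GAPDH/POLR2A normalization and fitted bidirectionally against 0.5% DMSO.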

Read-out in test [16]: matrix metalloproteinase-10 (MMP10), MMP10 (gene 4319)
In words: LTEA_HepaRG_MMP10: Life Technologies and Expression Analysis (LTEA) Assay for matrix metalloproteinase-10 (MMP10) using HepaRG (AID 2283517). The method in brief: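 Expression measured by TaqMan qRT-PCR with ACTB/GAPDH/POLR2A normalisation after 48 h chemical exposure of HepaRG cells. Eight half-log concentrations, top 100 uM, 0.5% DMSO vehicle, duplicates; gain or loss fitted against vehicle.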

Read-out in the next test: MYC, MYC (gene 4609)
Briefly: LTEA_HepaRG_MYC: Life Technologies and Expression Analysis (LTEA) Assay for MYC using HepaRG (AID 2283518). An outline of the steps: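 MYC transcript changes, up or down relative to 0.5% DMSO, from TaqMan qRT-PCR normalized to three housekeeping genes. Human HepaRG cultures received chemicals for 48 h at eight half-log concentrations up to 100 uM, in duplicate.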

Read-out in test [17]: matrix metalloproteinase-3 (MMP3), MMP3 (gene 4314)
Briefly: LTEA_HepaRG_MMP3: Life Technologies and Expression Analysis (LTEA) Assay for matrix metalloproteinase-3 (MMP3) using HepaRG (AID 2283519). An outline of the steps:
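Fluidigm-based TaqMan qRT-PCR, normalized to ACTB, GAPDH and POLR2A and fitted bidirectionally versus 0.5% DMSO, measured transcript levels. Treatment: duplicate 48 h exposures of HepaRG cells, ~100,000/well, to eight half-log concentrations topping at 100 uM.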

Read-out in test [18]: Paternally Expressed 10 (PEG10), PEG10 (gene 23089)
In words: LTEA_HepaRG_PEG10: Life Technologies and Expression Analysis (LTEA) Assay for Paternally Expressed 10 (PEG10) using HepaRG (AID 2283520).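 On AC50: PEG10 transcript by qRT-PCR normalised to ACTB GAPDH and POLR2A.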 The method in brief:
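Human HepaRG cultures are dosed for 48 h across an eight-point half-log series starting at 100 uM, with 0.5% DMSO as vehicle and baseline. Gain or loss of PEG10 transcript is measured by qRT-PCR and fitted in both directions.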

Activity calls are given as the source filed them. How the source made its calls: active means hit-call score of the fitted dose curve at least 0.9, where 1 is the maximum; inactive means score below 0.9.

Sequence of Hypoxia-inducible factor 1-alpha (Homo sapiens) (Q16665 whole entry, looked up): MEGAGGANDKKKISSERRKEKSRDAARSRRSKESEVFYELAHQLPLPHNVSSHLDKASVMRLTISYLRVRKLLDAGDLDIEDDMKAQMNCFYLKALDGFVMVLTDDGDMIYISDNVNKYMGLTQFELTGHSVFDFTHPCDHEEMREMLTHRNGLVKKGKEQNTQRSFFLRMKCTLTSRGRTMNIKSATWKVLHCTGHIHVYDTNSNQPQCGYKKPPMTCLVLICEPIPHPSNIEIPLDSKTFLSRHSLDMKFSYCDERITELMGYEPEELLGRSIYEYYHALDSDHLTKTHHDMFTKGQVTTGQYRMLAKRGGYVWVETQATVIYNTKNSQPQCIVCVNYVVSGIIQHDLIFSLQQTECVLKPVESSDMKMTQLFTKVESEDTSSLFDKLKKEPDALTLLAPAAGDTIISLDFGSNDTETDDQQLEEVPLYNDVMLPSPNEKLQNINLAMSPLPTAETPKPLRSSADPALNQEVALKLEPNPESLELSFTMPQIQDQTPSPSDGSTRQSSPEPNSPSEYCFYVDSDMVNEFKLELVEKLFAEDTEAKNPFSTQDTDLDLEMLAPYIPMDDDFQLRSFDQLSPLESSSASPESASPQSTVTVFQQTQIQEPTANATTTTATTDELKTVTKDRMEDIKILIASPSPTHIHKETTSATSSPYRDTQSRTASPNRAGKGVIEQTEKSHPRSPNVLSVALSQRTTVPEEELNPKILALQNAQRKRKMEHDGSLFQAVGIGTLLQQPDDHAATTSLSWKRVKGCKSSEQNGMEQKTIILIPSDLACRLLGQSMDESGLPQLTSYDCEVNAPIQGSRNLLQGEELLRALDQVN

Regarding `C=C(C)C(N)=O`, the result (in test [1]; in [2]; in test [3]; in test [4]; in the test with HGF (gene 3082); in [5]) was inactive. In addition, the molecule was called inactive in [6], in test [7], in test [8], in test [9], in test [10] and in test [11]. For the same molecule, the outcome in test [12] is “inactive”; in test [13] it was “inactive”; in test [14], “inactive”; in test [15] it was “inactive”; in test [16], “inactive”; with MYC, MYC (gene 4609), “inactive”. Moreover, the result in [17] and in test [18] was inactive.
One may read the AC50 as the midpoint of the concentration-response curve, whichever way the signal moves. In the case of `O=C(c1ccc(OCCN2CCCCC2)cc1)c1c(-c2ccc(O)cc2)sc2cc(O)ccc12`, the molecule was classed as inactive (in test [1]; in the test with HGF (gene 3082); in test [9]; in test [10]; in test [11]; in [13]). Besides, the outcome in test [15] is “inactive”; with MYC, MYC (gene 4609) it was “inactive”; in [17], “inactive”. For the same molecule, the AC50 was 88.1 µM (active) in [2]; 3.14 µM (active) in [4]; 78.3 µM (active) in test [5]; 71 µM (active) in test [6]; 75.6 µM (active) in test [7]; 75.9 µM (active) in [8]. Besides, the AC50 in test [12] is 82.6 µM (active); in [14] it was 80.4 µM (active); in [16], 78.7 µM (active); in test [18] it was 65.9 µM (active).
On to `CCCCOCCOCCO`, for which the call (in test [1]; in test [2]; in test [3]; in test [4]; in the test with HGF (gene 3082); in [5]) was inactive. Moreover, the molecule was called inactive in [6], in test [7], in test [8], in test [9], in [10] and in test [11]. The outcome in [12] was “inactive”; in [13] it was “inactive”; in test [14], “inactive”; in test [15], “inactive”; in test [16], “inactive”; with MYC, MYC (gene 4609), “inactive”. Further, the molecule was classed as inactive in [17] and in test [18].
Turning to `C[C@]12CC[C@@H]3c4ccc(O)cc4CC[C@H]3[C@@H]1CC[C@@H]2O`, the result (in [1]; in test [2]; in test [4]; in the test with HGF (gene 3082); in [6]; in test [7]) was inactive. Further, the outcome in test [8], in [9], in [10], in test [11], in [12] and in [13] was inactive. Besides, the outcome in test [14] was “inactive”; in [15] it was “inactive”; in test [16], “inactive”; with MYC, MYC (gene 4609) it was “inactive”; in test [17] it was “inactive”. Further, the figures for the AC50 in test [5] and in test [18] were 31.2 µM (active) and 10.6 µM (active), respectively.
